Assay results published in the supplement of paper PMC9897528.

tested on: Scedosporium aurantiacum CBS 136046; test: growth inhibition relative to DMSO control (OD600); higher = more antifungal activity, active = 80 or more; extreme values may be limits of the assay; conditions: 5 µM; 72 h; 37 °C
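Also: conidia screened in RPMI 1640 medium under 5% CO2, growth read by spectrophotometer, medium with 0.5% DMSO serving as the untreated reference.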

Growth inhibition, inactive:
CC(=N)N1CC[C@H](SC2=C(C(=O)O)N3C(=O)[C@@H]([C@@H](C)O)[C@H]3C2)C1 5.55%, C/C(=N\NC(=O)C1CC1c1ccccc1)c1ccc(NC(=O)c2ccco2)cc1 (stereo not drawn) 1.06%, Oc1cccc(C(Nc2nccs2)c2ccc3cccnc3c2O)c1 (stereo not drawn) 5.56%, O=C1C=C(c2ccccc2)S(=O)(=O)c2ccccc21 12.3%, c1cc(CN2CCCNCCNCCCNCC2)ccc1CN1CCCNCCNCCCNCC1 6.54%, COc1cc2c(O)c3c(c(-c4ccc5c(c4)OCO5)c2cc1OC)C(=O)OC3 25%, O=C(Nc1[nH]c(=O)ncc1F)c1ccccc1 5.77%, O=C(O)c1cc(-c2ccccc2)nc2ccccc12 12.6%, CCc1ccc(C2CC(C(F)(F)F)n3ncc(C(=O)NCc4ccc(OC)cc4)c3N2)cc1 (stereo not drawn) 34.5%, CCOC(=O)/C=C/[C@H](C[C@@H]1CCNC1=O)NC(=O)[C@H](CC)n1cccc(NC(=O)c2cc(C)on2)c1=O 2%, O=C(NCc1ncc(C(F)(F)F)cc1Cl)c1c(Cl)cccc1Cl 0%, CC(C)(C)NC(=O)[C@@H]1C[C@@H]2CCCC[C@@H]2CN1C[C@@H](O)[C@H](Cc1ccccc1)NC(=O)[C@H](CC(N)=O)NC(=O)c1ccc2ccccc2n1 15%, CO/N=C(\C(=O)N[C@@H]1C(=O)N2C(C(=O)OCOC(=O)C(C)(C)C)=C(/C=C\c3scnc3C)CS[C@H]12)c1csc(N)n1 0%
